# Test results: paper PMC4336329 (PLoS ONE, 2015)
# About 14,000 (4.5%) of roughly 310,000 compounds showed an effect of 50% or more. The effect is printed as a negative number. The sample holds strong results, similar compounds and a random draw of the others, so the mix is not that of the screen.
# Target: human ether-à-go-go-related gene (hERG) potassium channel (human, UniProt Q12809)
# Assay: primary screen, population patch clamp on CHO cells stably expressing hERG; higher = less effect of the substance
# 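Note: peak tail current of the secondary pulse compared with the same well before compound.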
# Chain of human ether-à-go-go-related gene (hERG) potassium channel (Q12809 whole entry, looked up): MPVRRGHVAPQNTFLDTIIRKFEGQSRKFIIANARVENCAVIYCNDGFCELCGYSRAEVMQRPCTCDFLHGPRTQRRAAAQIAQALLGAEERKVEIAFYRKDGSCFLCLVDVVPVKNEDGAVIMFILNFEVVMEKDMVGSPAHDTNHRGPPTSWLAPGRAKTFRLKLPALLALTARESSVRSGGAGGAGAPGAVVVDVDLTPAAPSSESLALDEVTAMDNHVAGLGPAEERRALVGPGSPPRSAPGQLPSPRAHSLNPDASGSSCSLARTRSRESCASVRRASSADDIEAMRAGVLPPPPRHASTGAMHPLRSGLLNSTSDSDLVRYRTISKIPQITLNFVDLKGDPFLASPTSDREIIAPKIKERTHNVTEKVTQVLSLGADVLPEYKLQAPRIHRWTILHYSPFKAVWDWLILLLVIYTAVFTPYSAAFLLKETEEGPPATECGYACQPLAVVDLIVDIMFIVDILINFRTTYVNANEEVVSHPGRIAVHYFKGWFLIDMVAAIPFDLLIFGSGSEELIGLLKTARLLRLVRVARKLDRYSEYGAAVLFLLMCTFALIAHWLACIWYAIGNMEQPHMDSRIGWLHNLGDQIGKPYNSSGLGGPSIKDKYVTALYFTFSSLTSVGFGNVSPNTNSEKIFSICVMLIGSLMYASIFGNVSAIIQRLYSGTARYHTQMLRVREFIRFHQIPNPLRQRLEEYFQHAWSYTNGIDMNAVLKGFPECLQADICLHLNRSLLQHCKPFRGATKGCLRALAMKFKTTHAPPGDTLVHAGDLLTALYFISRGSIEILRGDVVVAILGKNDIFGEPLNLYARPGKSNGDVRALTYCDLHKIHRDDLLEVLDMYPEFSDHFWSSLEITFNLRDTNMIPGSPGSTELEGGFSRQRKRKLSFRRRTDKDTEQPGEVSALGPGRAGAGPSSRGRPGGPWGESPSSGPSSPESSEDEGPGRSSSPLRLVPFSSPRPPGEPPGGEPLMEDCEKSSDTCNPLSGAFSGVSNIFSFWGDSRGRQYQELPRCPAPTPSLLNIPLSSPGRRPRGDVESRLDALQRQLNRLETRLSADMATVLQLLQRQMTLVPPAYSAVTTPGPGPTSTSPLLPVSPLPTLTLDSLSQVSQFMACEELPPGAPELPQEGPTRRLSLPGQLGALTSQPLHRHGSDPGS
row,Structure (SMILES),"hERG current change (%, negative = inhibition) at 10uM [%]"
1,O=C(C[n+]1ccccc1)N/N=C/c1ccc(Cl)cc1.[Cl-],-5.76
2,CCO[C@@H]1OC(C(=O)NCc2ccccc2)=C[C@H](c2ccccc2)[C@H]1CCCO,-18.7
3,Cc1cccc(Nc2nc(N)nc(CCl)n2)c1,-0.698
4,COc1ccc(CNC(=O)CN(CCC(C)C)S(=O)(=O)c2ccc3c(c2)OCCO3)cc1,-7.73
5,CCc1cc(=O)oc2cc(C)cc(OC(C)C(=O)NC3CCN(Cc4ccccc4)CC3)c12 (centres unmarked),-32.8
6,COc1ccc(OC)c(/C=N/NC(=O)c2cc[n+](CC(=O)c3ccccc3)cc2)c1.[Br-],-5.33
7,O=c1[nH]c(O)c(C=Nc2ccc(F)c(Cl)c2)c(=O)[nH]1,7.3
8,NC(=O)CC(NC(=O)c1ccccc1)c1ccc(N2CCC(Cc3ccccc3)CC2)c([N+](=O)[O-])c1 (centres unmarked),4.44
9,O=C(CCC(=O)N1CCN(c2cccc(Cl)c2)CC1)c1cccs1,-56.8
10,CCOC(=O)c1c(C)n(C)c2ccc(OC(C)C(=O)OC)cc12 (centres unmarked),-10
11,Cn1cc([C@@H]2C[C@H]3CN(Cc4cccc(Cl)c4)C(=O)[C@]34CCCN24)c(-c2ccccc2)n1,-63.3
12,O=C(Nc1ccc(Cl)c(Cl)c1)C1C2C=CC3(O2)C1C(=O)N(CCN1CCCCC1)C3C(=O)NC1CCCCC1 (centres unmarked),-60.8
13,COc1ccc(CNC(=O)c2ccc(NS(=O)(=O)c3ccc4[nH]c(=O)[nH]c4c3)cc2)cc1OC,13.3
14,O=C(CS(=O)(=O)c1cn(Cc2ccc(F)cc2)c2ccccc12)N1CCCCC1,-0.405
15,O=C(CN1N=C(c2ccc(Cl)cc2)CCC1=O)NCCN1CCc2ccccc2C1,-51.4
16,Cn1cc(C(O)CN2CCCCC2)c2ccccc21 (centres unmarked),9.26
17,Cc1cc(C)c2c(=O)[nH]n(C(C)C)c2n1,7.27
18,CC1(C)Cc2nc3sc(C(=O)O)c(N)c3cc2CS1,29.4
19,CCCC(=O)Nc1ccc(C)c(O)c1,4.76
20,Cc1cccc(/C=C/C(=O)c2cc(Br)ccc(=O)c2O)c1,16.7
21,O=[N+]([O-])c1cc(C(F)(F)F)ccc1Sc1nccn1Cc1ccccc1,-30.3
22,CCc1ccc(C(=O)N/N=C/c2cccc3ccccc23)nc1,1.8
23,O=C(CN1CCN(S(=O)(=O)c2ccc(Br)cc2)CC1)Nc1ccc(F)cc1F,-73.5
24,COc1cccc(-c2cc(C(=O)NN3CCOCC3)c3ccccc3n2)c1,-24.3
25,Cn1ncc2c(Nc3ccc(Cl)c(Cl)c3)ncnc21,14.5
26,COC(=O)C1CCN(C(=O)c2cc3c(=O)n4cccc(C)c4nc3n2Cc2ccccc2)CC1,13.2
27,C/C(=N/OC(=O)c1c(-c2c(Cl)cccc2Cl)noc1C)c1cnccn1,-1.72
28,COc1ccc(NC(=O)CC2SC(=O)NC2=O)cc1 (centres unmarked),26.8
29,Cc1ccc(N2CCN(CCc3nc4cc(NS(C)(=O)=O)ccc4n3C)CC2)cc1,-59.8
